For orientation: inhibition means the change of the read-out against control, counted positive when it falls.

Here are results for 5 compounds from PubChem BioAssay.

The structures appear in SMILES notation. Inconclusive results are not listed. Calls of active or inactive are those of the source.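 The calls were made as follows, unless noted: active = GFP signal, as percent of the solvent control, above the screen mean plus 3 SD, about 149; inconclusive = no reading because the compound's own fluorescence upset strain identification; inactive = the rest.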

Experiment [1] is described as follows: rapamycin-like changes in RPL19A-GFP expression – cell-based, S. cerevisiae, multiplex flow cytometry, primary screen (AID 1862; in the data active = percent of DMSO control GFP below about 86%;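 also: lower values mimic rapamycin by blocking the RPL19A rise seen in DMSO cells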). Particulars: S. cerevisiae RPL19A-GFP strain, flow cytometry fluorescence, 3 h; at 10 µM; stronger effect = lower value. For orientation: Flow cytometry measures light scatter and fluorescence of single cells or particles in a stream.
The nature of experiment [2]: TOR pathway GLN3 branch reporter MEP2-GFP changes – S. cerevisiae, multiplex flow cytometry, primary screen (AID 1867;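 active = GFP response, as percent of the DMSO control, above the screen-wide mean plus 3 SD, about 139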;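 also: median GFP channel fluorescence of barcode-gated MEP2-GFP cells measured by flow cytometry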). Particulars: S. cerevisiae MEP2-GFP strain, 3 h, at 10 µM, stronger effect = higher value, 100% means same as DMSO wells.
The nature of experiment [3]: TOR pathway RTG branch CIT2 reporter changes – S. cerevisiae, GFP fusion, multiplex flow cytometry, primary screen (AID 1870;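 active = percent response above a set limit, the screen-wide mean plus 3 SD, cut at about 130% in these data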;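 also: barcoded CIT2-GFP strain pooled with four other GFP strains with rapamycin as positive control; median GFP fluorescence per well over plate mean of DMSO wells so 100% = DMSO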). Particulars: S. cerevisiae CIT2-GFP expression, 3 h, at 10 µM, stronger effect = higher value.
Experiment [4] can be described thus: TOR pathway LAP4-GFP level changes – S. cerevisiae, multiplex flow cytometry, primary screen (AID 1873). Particulars: S. cerevisiae LAP4-GFP expression, 3 h, at 10 µM, stronger effect = higher value.
A short description of experiment [5]: yeast AGP1-GFP level changes, GLN3 branch – cell-based, multiplex flow cytometry, S. cerevisiae, primary screen (AID 1887;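 active = GFP signal above the screen-wide mean plus 3 SD, that is over about 124.5% of the solvent control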;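 also: AGP1-GFP fusion strain of S. cerevisiae within a five-strain barcoded multiplex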). Particulars: 3 h, at 10 µM, stronger effect = higher value.
The nature of experiment [6]: reduced mouse 2C T cell binding to pMHC/ICAM-1 vesicles – MLPCN validation set, flow cytometry, LFA-1/ICAM-1 modulator project, pilot screen (AID 2523;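 active = response below a set limit, under 55% cells CD8-positive and vesicle-bound, and CD8 cells' 90th-percentile brightness under 279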;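 as to vesicle binding response: mean PE anti-B7-1 fluorescence of CD8+ cells relative to row control; 100% = QL9-loaded vesicles with DMSO vehicle in the same plate row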). As to conditions: 2C mouse CD8+ T cells, at 7 µM, stronger effect = lower value; double positive events: measured here: CD8+/vesicle+ event percentage.
Experiment [7] deals with Integrin beta-1 (Homo sapiens) + Integrin alpha-4 (Homo sapiens) (UniProt P13612+P05556). Briefly: alpha4beta1 integrin LIBS antibody binding reduction – U937 cells, HUTS-21 mAb, flow cytometry, validation set, VLA-4 allosteric modulator project, pilot screen (AID 2674;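 active = inhibition above 50%, about 3 SD of the validation set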;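 also: antibody binding induced by the VLA-4 ligand LDV present at three times its Kd; 0% = LDV ligand with antibody and no compound and 100% = antibody without LDV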). Particulars: HUTS-21 LIBS mAb binding, at 6.7 µM, stronger effect = higher value, binding induced by LDV ligand.
Experiment [8] is described as follows: calorie-restriction mimetic ROS inhibitors, yeast – validation compound set, pilot screen (AID 2706;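 active = superoxide response below 65% of plate, a cut near 3 SD across the whole screen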;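 also: yeast exposed to compound for one week at 30 degrees C before staining; 100% = mean of all compound wells on the same plate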). Particulars: S. cerevisiae aging, superoxide DHE fluorescence; at 10 µM; stronger effect = lower value.
In experiment [9] the target is Beta-adrenergic receptor kinase 1 (Homo sapiens) (UniProt P25098). Briefly: GRK2 binders displacing RNA aptamer, biochemical, validation, human GRK2, bead flow cytometry (AID 488806;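 active = aptamer binding inhibition above 30%, about 3 SD of noise from non-fluorescent compounds; inactive = inhibition at or below 30%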). As to conditions: bead-bound GRK2, FAM-aptamer displacement, at 10 µM, stronger effect = higher value.
Experiment [10] concerns the target Beta-2 adrenergic receptor (Homo sapiens) (UniProt P07550). Briefly: agonist-induced loss of surface beta2AR – cell-based, FAP fluorogen, flow cytometry, validation set, pilot screen (AID 504459;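 active = percent response above 42, roughly 3 SD of non-fluorescent test compounds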;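 also: agonist-driven loss of surface beta2AR via internalization measured by FAP dye flow cytometry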). As to conditions: Am2.2-beta2AR cells, at 10 µM, stronger effect = higher value.
For experiment [11], the target named is AP-2 complex subunit beta (Homo sapiens) (UniProt P63010). Nature of the experiment: beta-arrestin/AP2 interaction blockers – biochemical, validation set, GST-AP2 beads, flow cytometry, pilot screen (AID 504541;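 active = inhibition above 54%, about 3 SD of non-fluorescent compounds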;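 also: AP2 carries R879A mutation and is captured from E. coli lysate; bead-bound FITC arrestin peptide fluorescence measuring arrestin peptide binding to AP2; 0% = DMSO wells and 100% = excess unlabeled arrestin peptide control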). Particulars: FITC arrestin peptide, at 10 µM, stronger effect = higher value, AP2 beta2 appendage fragment, R879A mutant.
Experiment [12] in a line: cytosolic pH regulators acting via V-ATPase – S. cerevisiae, pHLuorin, HTS validation (AID 504600; in the data active = response above about 15%;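 also: plate controls were DMSO for no effect and reference compound for full effect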). Particulars: V-ATPase proton transport, at 10 µM, stronger effect = higher value.
Experiment [13] concerns anti-desmoglein-3 scFv antibody binding to human DSG3. Nature of the experiment: blockers of pathogenic pemphigus antibody–desmoglein-3 binding – biochemical, validation compound set, bead-based, flow cytometry, pilot screen (AID 588368;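 active = binding below the plate cutoff, the plate median minus 3 SD, with a reading above zero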;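 also: signal is the median channel fluorescence of bead-bound GFP antibody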). As to conditions: Protein G beads, DSG3-Fc, scFv-GFP binding, at 10 µM, stronger effect = lower value.
A short description of experiment [14]: Nile Red efflux blockade in pump-expressing yeast – validation compound set, multiplex, phenotypic, pilot screen (AID 588506;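 active = efflux inhibition above 0.42, the validation set average plus 4 SD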;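 also: Nile Red retained in cells so higher fluorescence means more efflux inhibition; 0 = negative control wells and 1 = enniatin B 25 µM full block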). As to conditions: S. cerevisiae pump-expressing triplex, Nile Red efflux flow cytometry; at 10 µM; stronger effect = higher value; the pumps come from Candida albicans.
The target of experiment [15] is ATP-binding cassette sub-family B member 6 (Homo sapiens) (UniProt Q9NP58). Nature of the experiment: blockers of ABCB6-driven porphyrin uptake – K562-ABCB6 cells, flow cytometry, validation set, pilot screen (AID 588550;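 active = inhibition above the screen-wide mean plus 3 SD, about 51%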;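 also: 0% = DMSO wells and 100% = benzethonium chloride 70 µM positive control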). As to conditions: K562-ABCB6 porphyrin accumulation, 1 h, at 10 µM, stronger effect = higher value.
Experiment [16] in a line: AML differentiation inducers, ER-HoxA9 marrow cells – cell-based, GFP/MAC1 double positive, flow cytometry, validation set, primary screen (AID 588685;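 active = differentiation response of at least 50%, scaled between solvent and reference control, from cells with both markers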;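 also: compound exposure lasts four days before antibody staining and flow analysis; 0% = DMSO wells and 100% = 5 µM fulvestrant positive control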). Particulars: stronger effect = higher value, normalized: vehicle 0, fulvestrant 100.

Sequence of ATP-binding cassette sub-family B member 6 (Homo sapiens) (Q9NP58 whole entry, looked up): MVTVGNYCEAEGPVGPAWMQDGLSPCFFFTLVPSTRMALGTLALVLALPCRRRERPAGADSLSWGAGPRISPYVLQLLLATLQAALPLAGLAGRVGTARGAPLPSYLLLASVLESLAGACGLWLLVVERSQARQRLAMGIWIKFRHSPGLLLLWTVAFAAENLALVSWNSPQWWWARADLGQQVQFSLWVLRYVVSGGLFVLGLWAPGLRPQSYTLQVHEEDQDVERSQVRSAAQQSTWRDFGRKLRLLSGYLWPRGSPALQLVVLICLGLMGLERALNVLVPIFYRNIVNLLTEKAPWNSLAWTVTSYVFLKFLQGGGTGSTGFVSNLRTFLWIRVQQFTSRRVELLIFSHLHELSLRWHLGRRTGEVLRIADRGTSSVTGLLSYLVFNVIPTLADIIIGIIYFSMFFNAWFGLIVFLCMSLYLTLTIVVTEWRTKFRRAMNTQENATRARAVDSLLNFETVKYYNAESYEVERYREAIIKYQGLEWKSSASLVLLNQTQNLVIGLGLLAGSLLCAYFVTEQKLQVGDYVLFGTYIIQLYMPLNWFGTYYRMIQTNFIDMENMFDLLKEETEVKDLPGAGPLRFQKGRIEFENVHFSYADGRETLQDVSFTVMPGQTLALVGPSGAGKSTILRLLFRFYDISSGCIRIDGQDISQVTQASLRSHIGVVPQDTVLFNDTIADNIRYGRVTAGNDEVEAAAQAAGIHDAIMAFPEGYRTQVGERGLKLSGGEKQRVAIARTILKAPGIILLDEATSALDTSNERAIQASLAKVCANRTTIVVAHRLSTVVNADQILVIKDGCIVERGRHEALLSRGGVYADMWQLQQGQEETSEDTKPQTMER
Sequence of Beta-adrenergic receptor kinase 1 (Homo sapiens) (P25098 whole entry, looked up): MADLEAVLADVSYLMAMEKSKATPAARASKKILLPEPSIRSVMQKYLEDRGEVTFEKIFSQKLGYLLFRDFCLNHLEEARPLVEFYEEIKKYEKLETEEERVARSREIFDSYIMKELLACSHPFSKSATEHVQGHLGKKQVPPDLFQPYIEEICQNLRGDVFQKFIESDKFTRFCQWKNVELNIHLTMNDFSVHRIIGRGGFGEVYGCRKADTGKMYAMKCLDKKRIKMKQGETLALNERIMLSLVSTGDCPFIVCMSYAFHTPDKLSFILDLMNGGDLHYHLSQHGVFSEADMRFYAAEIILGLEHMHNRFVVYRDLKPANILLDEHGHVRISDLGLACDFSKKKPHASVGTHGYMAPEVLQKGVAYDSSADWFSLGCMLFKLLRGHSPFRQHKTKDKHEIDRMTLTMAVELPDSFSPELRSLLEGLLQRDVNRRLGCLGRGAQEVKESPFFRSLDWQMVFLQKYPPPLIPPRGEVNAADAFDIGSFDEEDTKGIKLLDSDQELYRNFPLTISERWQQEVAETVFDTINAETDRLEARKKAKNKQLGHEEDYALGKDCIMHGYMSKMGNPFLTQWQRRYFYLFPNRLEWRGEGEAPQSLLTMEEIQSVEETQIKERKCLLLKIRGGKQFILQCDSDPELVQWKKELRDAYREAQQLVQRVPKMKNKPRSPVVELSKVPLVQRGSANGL
Sequence of AP-2 complex subunit beta (Homo sapiens) (P63010 whole entry, looked up, the tested form may be a part, one chain of several): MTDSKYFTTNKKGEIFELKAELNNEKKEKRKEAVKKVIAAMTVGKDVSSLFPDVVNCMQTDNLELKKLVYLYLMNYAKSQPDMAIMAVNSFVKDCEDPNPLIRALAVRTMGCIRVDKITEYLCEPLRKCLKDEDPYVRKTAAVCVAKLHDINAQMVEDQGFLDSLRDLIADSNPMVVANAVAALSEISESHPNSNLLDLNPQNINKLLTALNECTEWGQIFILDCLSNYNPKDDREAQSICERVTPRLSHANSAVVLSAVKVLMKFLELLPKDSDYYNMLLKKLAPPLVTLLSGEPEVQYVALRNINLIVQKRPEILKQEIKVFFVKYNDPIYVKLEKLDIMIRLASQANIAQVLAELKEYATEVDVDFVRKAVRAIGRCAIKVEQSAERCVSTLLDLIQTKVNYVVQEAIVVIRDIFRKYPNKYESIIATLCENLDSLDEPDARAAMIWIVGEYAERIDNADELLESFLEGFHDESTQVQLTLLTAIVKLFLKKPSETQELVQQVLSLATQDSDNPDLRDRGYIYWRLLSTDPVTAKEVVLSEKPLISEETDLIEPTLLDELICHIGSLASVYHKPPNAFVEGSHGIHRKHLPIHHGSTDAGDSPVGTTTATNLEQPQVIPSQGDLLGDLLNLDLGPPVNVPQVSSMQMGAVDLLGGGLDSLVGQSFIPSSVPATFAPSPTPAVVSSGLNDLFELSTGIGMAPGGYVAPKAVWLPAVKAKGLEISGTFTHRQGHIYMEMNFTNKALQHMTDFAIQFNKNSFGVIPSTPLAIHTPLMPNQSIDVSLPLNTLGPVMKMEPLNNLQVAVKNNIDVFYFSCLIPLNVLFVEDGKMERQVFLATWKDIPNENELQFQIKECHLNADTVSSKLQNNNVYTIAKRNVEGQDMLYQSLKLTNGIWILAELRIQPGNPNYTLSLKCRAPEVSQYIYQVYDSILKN
Sequence of Beta-2 adrenergic receptor (Homo sapiens) (P07550 whole entry, looked up): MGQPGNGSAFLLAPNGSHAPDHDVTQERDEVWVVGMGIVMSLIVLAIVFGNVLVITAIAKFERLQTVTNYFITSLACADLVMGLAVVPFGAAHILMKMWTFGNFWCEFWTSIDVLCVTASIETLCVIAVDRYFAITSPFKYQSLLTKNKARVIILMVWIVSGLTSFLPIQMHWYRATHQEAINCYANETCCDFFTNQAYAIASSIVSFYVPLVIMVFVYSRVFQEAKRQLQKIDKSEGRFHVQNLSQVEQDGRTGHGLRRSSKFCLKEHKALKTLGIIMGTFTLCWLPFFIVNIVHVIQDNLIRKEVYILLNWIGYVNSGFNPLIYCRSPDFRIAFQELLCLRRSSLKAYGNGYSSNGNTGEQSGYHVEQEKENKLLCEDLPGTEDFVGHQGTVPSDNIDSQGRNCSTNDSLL
Sequence of Integrin beta-1 (Homo sapiens) + Integrin alpha-4 (Homo sapiens) (P05556 whole entry, looked up): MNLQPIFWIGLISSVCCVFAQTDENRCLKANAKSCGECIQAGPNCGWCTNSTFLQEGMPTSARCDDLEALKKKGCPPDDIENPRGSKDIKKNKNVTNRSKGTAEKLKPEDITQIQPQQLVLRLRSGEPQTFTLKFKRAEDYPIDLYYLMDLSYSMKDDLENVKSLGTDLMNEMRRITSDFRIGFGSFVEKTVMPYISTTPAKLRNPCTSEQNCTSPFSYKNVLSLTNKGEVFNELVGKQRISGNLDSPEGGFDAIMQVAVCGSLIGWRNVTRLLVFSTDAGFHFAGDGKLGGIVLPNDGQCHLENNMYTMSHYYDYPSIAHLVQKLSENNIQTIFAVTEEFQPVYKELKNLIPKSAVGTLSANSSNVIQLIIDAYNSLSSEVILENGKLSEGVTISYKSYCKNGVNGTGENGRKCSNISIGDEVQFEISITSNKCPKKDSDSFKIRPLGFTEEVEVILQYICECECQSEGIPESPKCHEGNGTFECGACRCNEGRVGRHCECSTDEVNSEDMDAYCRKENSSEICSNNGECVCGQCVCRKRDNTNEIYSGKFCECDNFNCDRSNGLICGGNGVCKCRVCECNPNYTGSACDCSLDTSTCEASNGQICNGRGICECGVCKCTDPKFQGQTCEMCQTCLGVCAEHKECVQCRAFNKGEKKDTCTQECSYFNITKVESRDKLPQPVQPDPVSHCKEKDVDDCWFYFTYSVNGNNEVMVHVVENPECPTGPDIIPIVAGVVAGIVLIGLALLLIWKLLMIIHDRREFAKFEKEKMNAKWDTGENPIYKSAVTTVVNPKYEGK
Sequence of Integrin beta-1 (Homo sapiens) + Integrin alpha-4 (Homo sapiens) (P13612 whole entry, looked up): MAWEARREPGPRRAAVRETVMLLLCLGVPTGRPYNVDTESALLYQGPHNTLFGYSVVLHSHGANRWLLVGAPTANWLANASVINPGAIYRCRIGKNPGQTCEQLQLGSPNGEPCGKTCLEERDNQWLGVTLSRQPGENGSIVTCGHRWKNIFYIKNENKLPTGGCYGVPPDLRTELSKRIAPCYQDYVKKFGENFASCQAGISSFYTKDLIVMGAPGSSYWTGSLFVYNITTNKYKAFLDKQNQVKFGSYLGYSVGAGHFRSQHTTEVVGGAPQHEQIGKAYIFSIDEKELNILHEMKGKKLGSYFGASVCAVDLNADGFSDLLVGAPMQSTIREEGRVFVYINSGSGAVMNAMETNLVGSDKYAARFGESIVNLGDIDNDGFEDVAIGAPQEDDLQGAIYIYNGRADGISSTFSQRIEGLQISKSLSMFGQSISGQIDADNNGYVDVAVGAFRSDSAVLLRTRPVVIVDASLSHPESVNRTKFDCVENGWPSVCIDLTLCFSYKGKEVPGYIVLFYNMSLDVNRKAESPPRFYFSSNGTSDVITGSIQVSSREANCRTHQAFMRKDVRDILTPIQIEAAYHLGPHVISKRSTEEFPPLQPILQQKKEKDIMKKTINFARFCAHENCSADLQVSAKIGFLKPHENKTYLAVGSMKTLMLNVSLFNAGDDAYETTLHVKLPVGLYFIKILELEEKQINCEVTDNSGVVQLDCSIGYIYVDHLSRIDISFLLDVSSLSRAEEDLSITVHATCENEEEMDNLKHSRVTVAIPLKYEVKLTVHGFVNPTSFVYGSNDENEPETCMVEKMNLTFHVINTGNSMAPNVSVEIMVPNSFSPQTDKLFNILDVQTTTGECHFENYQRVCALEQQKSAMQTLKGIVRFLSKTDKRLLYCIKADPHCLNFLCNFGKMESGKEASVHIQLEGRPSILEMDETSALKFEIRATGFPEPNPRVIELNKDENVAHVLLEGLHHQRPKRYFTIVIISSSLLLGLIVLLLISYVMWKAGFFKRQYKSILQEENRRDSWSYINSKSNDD

Regarding `Cc1cccc2c(C(=O)O)cc(-c3cccnc3)nc12`, the percent of DMSO control GFP in experiment [1] is 104% (inactive). In addition, the GFP response vs DMSO in [2] is 105% (inactive); in experiment [4] it was 98% (inactive). For the same compound, the percent response of DMSO control in experiment [3] is 95.4% (inactive). For the same compound, the GFP response, % of DMSO in experiment [5] is 101% (inactive). Besides, the double positive events in experiment [6] amounted to 63.5%. Also, in experiment [6], the vesicle binding response was 140% (inactive). Moreover, the inhibition in experiment [7] was 3.7% (inactive); in experiment [11] it was -0.94% (inactive); in [15], -3% (inactive). Besides, the superoxide response (% of plate) in experiment [8] is 102% (inactive). Moreover, in [9], the aptamer binding inhibition was 0% (inactive). In addition, the response in experiment [10] is -8.08% (inactive); in [12] it was 2.28% (inactive). For the same compound, the binding (% of control) in experiment [13] was 95% (inactive). In addition, in experiment [14], the efflux inhibition (fraction of control) is -0.01 (inactive). In [16], the differentiation response was 7.09% (inactive).

Turning to `CCOc1ccc2[nH]c3c(=O)n(CCc4ccc(OC)cc4)cnc3c2c1`, the percent of DMSO control GFP in [1] was 99.5% (inactive). Moreover, the GFP response vs DMSO in experiment [2] was 112% (inactive); in experiment [4] it was 120% (inactive). Further, the percent response of DMSO control in experiment [3] is 90.1% (inactive). Also, the GFP response, % of DMSO in experiment [5] is 101% (inactive). The compound further showed a double positive events in [6] of 61.3%. Besides, the vesicle binding response in experiment [6] is 211% (inactive). For the same compound, the values for the inhibition in [7], in experiment [11] and in experiment [15] were 6.4% (inactive), -8.18% (inactive) and 5% (inactive), respectively. The superoxide response (% of plate) in experiment [8] was 99.7% (inactive). The aptamer binding inhibition in [9] is 0% (inactive). The response is 0.24% (inactive) in [10] and 65.9% (active) in [12]. Further, the binding (% of control) in experiment [13] is 102% (inactive). The efflux inhibition (fraction of control) in [14] is 0.12 (inactive). In addition, the differentiation response in experiment [16] was 29.6% (inactive).

For the compound `COc1ccc(C(=O)CCN2CCc3cc(OC)c(OC)cc3C2)cc1`, the percent of DMSO control GFP in experiment [1] is 104% (inactive). For the same compound, the results for the GFP response vs DMSO in [2] and in experiment [4] were 116% (inactive) and 70.3% (inactive), respectively. The percent response of DMSO control in experiment [3] was 107% (inactive). Besides, in experiment [5], the GFP response, % of DMSO is 99.7% (inactive). Besides, in experiment [6], the double positive events was 59%. The vesicle binding response in [6] was 115% (inactive). The values for the inhibition in experiment [7], in experiment [11] and in [15] were 1.12% (inactive), -1.91% (inactive) and 13% (inactive), respectively. Further, the superoxide response (% of plate) in [8] is 111% (inactive). In [9], the aptamer binding inhibition was 2% (inactive). The figures for the response in experiment [10] and in experiment [12] were 2.49% (inactive) and -2.28% (inactive), respectively. Also, in experiment [13], the binding (% of control) is 96.7% (inactive). The efflux inhibition (fraction of control) in experiment [14] is 0.42 (inactive). Also, the differentiation response in [16] is 4.97% (inactive).

In the case of `CC1(C)C(=O)OC(c2cccs2)C2(CCCCC2)C1=O` (stereo not given), in [1], the percent of DMSO control GFP is 99.2% (inactive). Further, the GFP response vs DMSO in experiment [2] was 108% (inactive); in experiment [4], 105% (inactive). Also, the percent response of DMSO control in experiment [3] is 96.6% (inactive). Moreover, the GFP response, % of DMSO in experiment [5] is 97.5% (inactive). The compound also displayed a double positive events in experiment [6] of 61.1%. Also, the vesicle binding response in [6] is 228% (inactive). In addition, the figures for the inhibition in experiment [7], in experiment [11] and in [15] were -18.1% (inactive), 44.8% (inactive) and 2% (inactive), respectively. Further, the superoxide response (% of plate) in experiment [8] is 109% (inactive). Besides, the aptamer binding inhibition in experiment [9] was 0% (inactive). Besides, the response in experiment [10] is 3.42% (inactive); in [12] it was -2.62% (inactive). Also, the binding (% of control) in experiment [13] is 97.4% (inactive). Moreover, the efflux inhibition (fraction of control) in experiment [14] is -0.01 (inactive). The differentiation response in [16] is 53% (active).

As to `O=C1C(Cc2ccccc2)NC(=S)N1c1ccccc1` (stereo not given), the percent of DMSO control GFP in experiment [1] was 96.1% (inactive). Moreover, the GFP response vs DMSO in experiment [2] is 105% (inactive); in [4], 115% (inactive). Also, the percent response of DMSO control in experiment [3] was 92% (inactive). The GFP response, % of DMSO in experiment [5] is 99.4% (inactive). The compound also showed a double positive events in experiment [6] of 60.7%. Further, in experiment [6], the vesicle binding response was 179% (inactive). Also, the inhibition is -14.1% (inactive) in experiment [7], -7.42% (inactive) in [11] and 9% (inactive) in [15]. Also, the superoxide response (% of plate) in experiment [8] was 98.2% (inactive). Also, the aptamer binding inhibition in [9] is 5% (inactive). The results for the response in experiment [10] and in experiment [12] were -16.9% (inactive) and 13.2% (inactive), respectively. For the same compound, the binding (% of control) in experiment [13] is 98.7% (inactive). Besides, the efflux inhibition (fraction of control) in [14] was -0.24 (inactive). Besides, the differentiation response in experiment [16] is -28% (inactive).
